Laboratory results taken from PubChem BioAssay AID1159580 (chemical genetic matrix, 2015).
The campaign covered roughly 5,500 compounds. About 2,000 (36%) were called active. Not shown: some 18% with an inconclusive outcome. No stated cut-off is given here; in the data, active means normalized growth mostly below about 0.91 (no sharp cut-off); inconclusive means no clear call, values can overlap the other calls; inactive means mostly above about 0.92. The list shows a part of the results.

Assay: chemical genetic growth profiling, strain panel (AID 1159580);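 further: tested at 20 µM; growth read once vehicle control cultures reached saturation at 30 °C; 1 = growth at the plate median or of vehicle wells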
Details: S. cerevisiae deletion strains, growth OD

Measured: normalized growth

FC(F)(F)COCC(F)(F)F
inactive: locus YAL021C, strain ccr4, stronger effect = lower value 1.02 | locus YAL026C, strain drs2, stronger effect = lower value 1.04 | locus YAL030W, strain snc1, stronger effect = lower value 0.993 | locus YBL061C, strain skt5, stronger effect = lower value 1.03 | locus YBR009C, strain hhf1, stronger effect = lower value 0.998 | locus YBR023C, strain chs3, stronger effect = lower value 1.03 | locus YBR171W, strain sec66, stronger effect = lower value 1.01 | locus YBR231C, strain swc5, stronger effect = lower value 1.02 | locus YBR279W, strain paf1, stronger effect = lower value 1.02 | locus YCL011C, strain gbp2, stronger effect = lower value 1.02 | locus YCL016C, strain dcc1, stronger effect = lower value 1.03 | locus YCL069W, strain vba3, stronger effect = lower value 1.03 | locus YCR088W, strain abp1, stronger effect = lower value 1.01 | locus YDL005C, strain med2, stronger effect = lower value 1.01 | locus YDL040C, strain nat1, stronger effect = lower value 1.02 | locus YDR001C, strain nth1, stronger effect = lower value 1.01 | locus YDR069C, strain doa4, stronger effect = lower value 1.02 | locus YDR137W, strain rgp1, stronger effect = lower value 1.03 | locus YDR159W, strain sac3, stronger effect = lower value 0.963 | locus YDR195W, strain ref2 0.996 | locus YDR297W, strain sur2, stronger effect = lower value 1.01 | locus YDR334W, strain swr1, stronger effect = lower value 1.01 | locus YDR335W, strain msn5, stronger effect = lower value 1.03 | locus YDR392W, strain spt3, stronger effect = lower value 0.971 | locus YEL003W, strain gim4, stronger effect = lower value 0.992 | locus YEL037C, strain rad23, stronger effect = lower value 1.01 | locus YEL061C, strain CIN8 (second series), stronger effect = lower value 1 | locus YER015W, strain faa2, stronger effect = lower value 1.02 | locus YER016W, strain bim1, stronger effect = lower value 1.03 | locus YER111C, strain swi4, stronger effect = lower value 1.01 | locus YER155C, strain BEM2 (second series), stronger effect = lower value 0.986 | locus YFR010W, strain ubp6, stronger effect = lower value 0.999 | locus YGL167C, strain pmr1, stronger effect = lower value 1.02 | locus YGL173C, strain kem1, stronger effect = lower value 1 | locus YGL227W, strain vid30, stronger effect = lower value 1.02 | locus YGL240W, strain doc1, stronger effect = lower value 0.996 | locus YGL253W, strain hxk2, stronger effect = lower value 1.03 | locus YHR013C, strain ard1, stronger effect = lower value 1.02 | locus YHR027C, strain rpn1, stronger effect = lower value 1.02 | locus YHR030C, strain SLT2, stronger effect = lower value 0.998 | locus YHR079C, strain IRE1, stronger effect = lower value 0.96 | locus YHR142W, strain chs7, stronger effect = lower value 1.03 | locus YJL092W, strain hpr5, stronger effect = lower value 1.02 | locus YJL095W, strain BCK1 (second series), stronger effect = lower value 1.03 | locus YJL095W, strain BCK1, stronger effect = lower value 1 | locus YJL115W, strain asf1, stronger effect = lower value 1.02 | locus YJL129C, strain trk1, stronger effect = lower value 1.04 | locus YJL154C, strain vps35, stronger effect = lower value 1.04 | locus YJL164C, strain tpk1, stronger effect = lower value 1.02 | locus YJL166W, strain qcr8, stronger effect = lower value 0.986 | locus YJL187C, strain SWE1, stronger effect = lower value 1.02 | locus YJR066W, strain TOR1, stronger effect = lower value 0.938 | locus YKL160W, strain elf1, stronger effect = lower value 1.01 | locus YKR026C, strain gcn3, stronger effect = lower value 1.01 | locus YKR091W, strain srl3, stronger effect = lower value 1.01 | locus YLL001W, strain dnm1, stronger effect = lower value 0.988 | locus YLL026W, stronger effect = lower value 1 | locus YLL041C, strain sdh2, stronger effect = lower value 1.02 | locus YLR027C, strain aat2, stronger effect = lower value 1.02 | locus YLR113W, strain HOG1, stronger effect = lower value 0.999 | locus YLR221C, strain rsa3, stronger effect = lower value 0.996 | locus YLR258W, strain gsy2, stronger effect = lower value 1.04 | locus YLR262C, strain YPT6 (second series), stronger effect = lower value 0.992 | locus YLR320W, strain mms22, stronger effect = lower value 0.968 | locus YLR342W, strain FKS1, stronger effect = lower value 1.03 | locus YLR357W, strain rsc2, stronger effect = lower value 1.01 | locus YLR370C, strain arc18, stronger effect = lower value 1.03 | locus YLR384C, strain iki3, stronger effect = lower value 1.02 | locus YML120C, strain ndi1, stronger effect = lower value 1 | locus YMR058W, strain fet3, stronger effect = lower value 1.04 | locus YMR125W, strain sto1, stronger effect = lower value 1.04 | locus YMR129W, stronger effect = lower value 1 | locus YMR205C, strain PFK2, stronger effect = lower value 1 | locus YMR231W, strain pep5, stronger effect = lower value 1.01 | locus YNL071W, strain lat1, stronger effect = lower value 1.03 | locus YNL183C, strain NPR1, stronger effect = lower value 0.948 | locus YNL209W, strain ssb2, stronger effect = lower value 1.03 | locus YNL248C, strain rpa49, stronger effect = lower value 1.04 | locus YNL322C, strain KRE1 (second series), stronger effect = lower value 1.02 | locus YNR049C, strain mso1, stronger effect = lower value 1.01 | locus YOR001W, strain rrp6, stronger effect = lower value 0.986 | locus YOR070C, strain gyp1, stronger effect = lower value 1.01 | locus YOR080W, strain dia2, stronger effect = lower value 1.01 | locus YOR083W, strain WHI5, stronger effect = lower value 0.981 | locus YOR106W, strain vam3, stronger effect = lower value 1.04 | locus YOR231W, strain MKK1, stronger effect = lower value 0.993 | locus YOR265W, strain rbl2, stronger effect = lower value 1.01 | locus YOR270C, strain vph1, stronger effect = lower value 1.07 | locus YOR290C, strain snf2, stronger effect = lower value 1.03 | locus YPL051W, strain arl3, stronger effect = lower value 1.03 | locus YPL078C, strain atp4, stronger effect = lower value 1.03 | locus YPL106C, strain sse1, stronger effect = lower value 0.983 | locus YPL240C, strain hsp82, stronger effect = lower value 1 | locus YPL256C, strain CLN2, stronger effect = lower value 0.948
